Results taken from PubChem BioAssay (NCATS).
Several values for one entry are separate records, joined by “and”; a condition that tells them apart may be missing. Equal entries are not always repeated. Results filed as inconclusive are left out. Activity calls are given as the source filed them. The call rests on the fitted dose curve; in most records, active means well fitted curve in the direction sought with a large enough effect; inconclusive means small, poorly fitted or top-dose-only effect, or another doubt; inactive means no such curve, though single readings can be large; an effect the other way counts as inactive or inconclusive.

Legend:
[1] = target: Cellular tumor antigen p53 (Homo sapiens) (UniProt P04637); assay: Primary qHTS for small molecule compounds that upregulate eGFP-tagged delta133p53alpha (in N-terminal) cells. (AID 2060322); conditions: NCI-H358 eGFP-delta133p53alpha fluorescence, 24 h; activation: active compounds read high; further: nearly all actives have a fitted effect of over 75% in size; further: potency means the concentration at half of the fitted maximal effect;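 on activation: cells pre-induced with doxycycline then dosed without doxycycline; series mostly up to about 56 µM; 0% = DMSO vehicle and 100% = reference activator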
Method in brief: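 NCI-H358 cells pre-induced 24 h with 10 ng/ml doxycycline for eGFP-delta133p53alpha, plated dox-free and exposed 24 h at 37C to titrated compounds. Fixed, Hoechst-stained; gated GFP peak intensity by laser scanning cytometry, normalized to DMSO (0%) and 57.5 uM 5-azacytidine (100%).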

[2] = target: Aldehyde dehydrogenase, mitochondrial (Homo sapiens) (UniProt P05091); assay: qHTS for Inhibitors of the Aldehyde Dehydrogenase Family (ALDH2) Primary screen (AID 2061308);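 further: plate controls were vehicle for no effect and reference inhibitor for full effect; nearly all actives have a fitted effect of over 55% in size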
[3] = target: Retinaldehyde dehydrogenase 3 (Homo sapiens) (UniProt P47895); assay: qHTS for Inhibitors of the Aldehyde Dehydrogenase Family (ALDH1A3) Primary screen (AID 2061315);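 further: plate controls were DMSO vehicle for no effect and reference inhibitor for full effect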
[4] = BET inhibitor-based combinations targeting novel dependencies in MECOM-rearranged (r) AML: SET-2 cell line (AID 2202231); conditions: SET-2 AML cells viability, CellTiter-Glo luminescence, 48 h; viability: active compounds read low, concentration not given here; further: nearly all actives have a fitted effect of over 35% in size; further: potency means the concentration at half of the fitted maximal effect;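 on viability: plate controls were DMSO treated cells for no effect and wells without cells for full effect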
Method in brief: (§1)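 Each compound was tested at eleven concentrations on cells seeded at 500/well. After two days' incubation, ATP-based luminescence reported viability; responses relative to DMSO and blank wells yielded AUC and cell-line-centred Z-AUC.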

[5] = BET inhibitor-based combinations targeting novel dependencies in MECOM-rearranged (r) AML: OCI-AML3 cell line (AID 2202232); conditions: Potency: OCI-AML3 viability; further: nearly all actives have a fitted effect of over 35% in size; further: potency means the concentration at half of the fitted maximal effect;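 on viability (% of control): series mostly up to about 46 µM; plate controls were DMSO vehicle wells for no effect and wells without cells for full effect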
Method in brief: as §1

[6] = BET inhibitor-based combinations targeting novel dependencies in MECOM-rearranged (r) AML: UCSD-AML1 cell line (AID 2202235); further: nearly all actives have a fitted effect of over 40% in size; further: potency means the concentration at half of the fitted maximal effect;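 on viability (% of control): series mostly up to about 46 µM; plate controls were DMSO vehicle wells for no effect and blank wells for full effect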
Method in brief: (§2)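 First, 500 cells per well were seeded; next, drugs were pinned as 11-point doses; then plates sat 48 hr in the incubator; finally CellTiter-Glo was added and luminescence read, with AUC and Z-AUC computed.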

[7] = BET inhibitor-based combinations targeting novel dependencies in MECOM-rearranged (r) AML: AML-191 cell line (AID 2202236; further: nearly all actives have a fitted effect of over 35% in size; further: potency means the concentration at half of the fitted maximal effect;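 on viability (% of control): plate controls were vehicle wells for no effect and wells without cells for full effect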)
Method in brief: as §1

[8] = BET inhibitor-based combinations targeting novel dependencies in MECOM-rearranged (r) AML: HNT-34 cell line (AID 2202234); further: nearly all actives have a fitted effect of over 35% in size; further: potency means the concentration at half of the fitted maximal effect;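 on viability (% of control): plate controls were vehicle wells for no effect and cell-free wells for full effect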
Method in brief: as §2

[9] = BET inhibitor-based combinations targeting novel dependencies in MECOM-rearranged (r) AML: AML-194 cell line (AID 2202237; further: nearly all actives have a fitted effect of over 40% in size; further: potency means the concentration at half of the fitted maximal effect;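 on viability (% of control): plate controls were vehicle wells for no effect and wells without cells for full effect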)
Method in brief: as §1

[10] = BET inhibitor-based combinations targeting novel dependencies in MECOM-rearranged (r) AML: MV-4-11 cell line (AID 2202233); further: nearly all actives have a fitted effect of over 45% in size; further: potency means the concentration at half of the fitted maximal effect;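 on viability, % of control: plate controls were DMSO for no effect and blank wells for full effect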
Method in brief: as §2

Sequence of Cellular tumor antigen p53 (Homo sapiens) (P04637 whole entry, looked up): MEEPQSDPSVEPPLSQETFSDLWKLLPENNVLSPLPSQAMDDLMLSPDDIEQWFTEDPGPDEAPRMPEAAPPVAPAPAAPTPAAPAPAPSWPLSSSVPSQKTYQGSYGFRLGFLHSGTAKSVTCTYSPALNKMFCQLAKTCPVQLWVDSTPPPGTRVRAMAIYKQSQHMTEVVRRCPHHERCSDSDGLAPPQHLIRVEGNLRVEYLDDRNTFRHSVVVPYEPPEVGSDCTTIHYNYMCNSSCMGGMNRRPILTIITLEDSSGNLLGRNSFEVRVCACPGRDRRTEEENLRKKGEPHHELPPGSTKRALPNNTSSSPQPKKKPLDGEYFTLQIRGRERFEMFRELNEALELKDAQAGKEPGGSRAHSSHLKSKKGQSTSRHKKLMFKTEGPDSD

CCC(=O)N[C@H]1CC[C@H](C(=O)N(C)c2ccc(-c3nc4ccccc4o3)cc2)C1
inactive: activation [1] 18% | Potency [2] | Potency [3] | viability [4] 98.9% | Potency [6]
active: Potency [5] 18.6 µM | Potency [7] 20.9 µM

O=C(c1cncc(Br)c1)N1CCC(N2CCCC2)CC1
inactive: activation [1] -12.4% and 0.333% | Potency [2] | Potency [3] | viability [4] 113% | Potency [5] | Potency [8] | Potency [6] | Potency [7] | Potency [9]

Cc1c(C(=O)N2CCOc3ccc(-c4ccc(N)nc4)cc3C2)ccc(S(C)(=O)=O)c1F
active: Potency [1] 26.9 µM | Potency [4] 13.2 µM | Potency [10] 6.61 µM | Potency [8] 2.95 µM | Potency [6] 0.742 µM | Potency [7] 1.86 µM
inactive: Potency [2] | Potency [3]

Nc1ccn([C@@H]2O[C@H](CO)[C@@H](O)C2(F)F)c(=O)n1
active: Potency [4] 0.0235 µM | Potency [10] 0.0059 µM | Potency [8] 0.0372 µM | Potency [6] 0.0186 µM | Potency [7] 0.0132 µM | Potency [9] 0.0209 µM
inactive: activation [1] -26.8% and -6.68% | Potency [2] | Potency [3]

CCCS(=O)(=O)Nc1ccc(F)c(C(=O)c2c[nH]c3ncc(Cl)cc23)c1F
inactive: activation [1] 27.8% and 12.5% | Potency [2] | Potency [3] | Potency [5] | Potency [6] | Potency [9]
active: Potency [4] 16.6 µM | Potency [8] 11.8 µM

CCc1cc(C(N)=O)ccc1-n1nc(C(C)C)c2c(-n3cnc(-c4cnn(C)c4)c3)ccnc21
inactive: activation [1] 4.33% | Potency [2] | Potency [3]
active: Potency [4] 2.95 µM | Potency [10] 0.662 µM | Potency [8] 1.32 µM | Potency [6] 1.86 µM | Potency [7] 1.66 µM | Potency [9] 1.48 µM

CC#CC(=O)N1CCC[C@H]1c1nc(-c2ccc(C(=O)Nc3ccccn3)cc2)c2c(N)nccn12
inactive: activation [1] 15.7% | Potency [2] | Potency [3] | viability [4] 96.5% | Potency [5] | Potency [8] | Potency [6] | Potency [9]

O=C(NC1CCOCC1)c1ccc(-c2cc(-c3cn[nH]c3-c3ccccn3)ccn2)cc1
inactive: activation [1] 37.2% and 4.46% | Potency [2] | Potency [3] | viability [4] 101% | Potency [5] | Potency [6] | Potency [7] | Potency [9]

CNc1nc(Nc2ccc(C(=O)N3CCOCC3)cc2OC)ncc1Cl
inactive: activation [1] -0.44% and -2.68% | Potency [2] | Potency [3] | viability [4] 93.5% | Potency [5] | Potency [7]

COc1ccccc1[C@H](c1cccc2ccccc12)[C@@](C)(C#N)C(=O)N1CCC(c2cccc(C(F)(F)F)c2)CC1
inactive: activation [1] 0.109% | Potency [2] | Potency [3] | viability [4] 110% | Potency [6] | Potency [7]
active: Potency [10] 5.25 µM | Potency [8] 13.2 µM

CC[C@H](C)C(=O)O[C@H]1C[C@@H](C)C=C2C=C[C@H](C)[C@H](CC[C@@H]3C[C@@H](O)CC(=O)O3)[C@H]21
inactive: activation [1] -14.1% and 11.5% and 5.34% | Potency [2] | Potency [3] | viability [4] 109% | Potency [9]
active: Potency [10] 10.5 µM | Potency [8] 5.9 µM | Potency [6] 9.34 µM | Potency [7] 10.5 µM

Cc1c(NC(=O)c2ccc(C(C)(C)C)cc2)cccc1-c1cn(C)c(=O)c(Nc2ccc(C(=O)N3CCOCC3)cc2)n1
active: Potency [4] 16.6 µM
inactive: activation [1] 63.1% and -9.82% | Potency [2] | Potency [3] | Potency [5] | Potency [6] | Potency [9]

Cn1cnc(-c2cc3nccc(Oc4ccc(NC(=S)NC(=O)Cc5ccccc5)cc4F)c3s2)c1
inactive: activation [1] -7.76% and 19.6% | Potency [2] | Potency [3] | viability [4] 78.9%
active: Potency [10] 0.105 µM | Potency [8] 3.72 µM

Cc1cnc(Nc2ccc(OCCN3CCCC3)cc2)nc1Nc1cccc(S(=O)(=O)NC(C)(C)C)c1
inactive: activation [1] 27.2% and -7.14% and 27.9% | Potency [2] | Potency [3]
active: Potency [4] 4.68 µM | Potency [10] 0.742 µM | Potency [8] 1.66 µM | Potency [6] 2.35 µM | Potency [7] 3.32 µM | Potency [9] 5.25 µM

CC(C)[C@H](CO)Nc1nc(Nc2ccc(C(=O)O)c(Cl)c2)c2ncn(C(C)C)c2n1
inactive: activation [1] 6.33% | Potency [2] | Potency [3] | viability [4] 109% | Potency [5] | Potency [8] | Potency [6] | Potency [7] | Potency [9]

C[C@@H](NCCCc1cccc(C(F)(F)F)c1)c1cccc2ccccc12
active: Potency [4] 23.5 µM | Potency [5] 16.6 µM | Potency [8] 26.3 µM | Potency [7] 23.5 µM | Potency [9] 26.3 µM
inactive: activation [1] 1.97% | Potency [2] | Potency [3]

CCNC(=O)C#Cc1ccc2c(C(=Nc3ccc(CN(C)C)cc3)c3ccccc3)c(O)[nH]c2c1
active: Potency [1] 13.1 µM | Potency [4] 12.9 µM | Potency [10] 0.0645 µM | Potency [8] 0.091 µM | Potency [6] 0.574 µM | Potency [7] 0.204 µM | Potency [9] 0.162 µM
inactive: Potency [2] | Potency [3]

CCC(CC)CC1(C(=O)Nc2ccccc2SC(=O)C(C)C)CCCCC1
inactive: activation [1] 18.8% | Potency [2] | Potency [3] | viability [4] 117% | Potency [5] | Potency [8] | Potency [6] | Potency [7] | Potency [9]

CC1(C)CNc2cc(NC(=O)c3cccnc3NCc3ccncc3)ccc21
inactive: activation [1] -11.7% and 7.64% | Potency [2] | Potency [3] | viability [4] 63% | Potency [5] | Potency [9]

C[C@@H]1CN(Cc2ccc(F)cc2)[C@@H](C)CN1C(=O)c1cc2c(C(=O)C(=O)N(C)C)cn(C)c2cc1Cl
inactive: activation [1] 10.3% and -3.57% | Potency [2] | Potency [3] | viability [4] 94.6% | Potency [5] | Potency [8] | Potency [6] | Potency [9]

Cc1ccn(-c2ccc(-c3ncco3)cc2)c(=O)c1-c1ccc2nc(N)ncc2c1
inactive: activation [1] 28.6% | Potency [2] | Potency [3] | viability [4] 114%
active: Potency [10] 6.61 µM | Potency [8] 0.372 µM

CC(C)NC(=O)N1CC[C@H](N=C2Nc3cc(F)ccc3N(CC(F)F)c3ccc(Cl)cc32)C1
inactive: activation [1] 4.33% | Potency [2] | Potency [3] | viability [4] 109% | viability, % of control [10] 94.7% [at 8.46 µM] | viability (% of control) [8] 99.5% [at 8.46 µM] | viability (% of control) [6] 104% [at 8.46 µM] | viability (% of control) [7] 98.9% [at 8.46 µM] | viability (% of control) [9] 93.8% [at 8.46 µM]

Cc1cnc(-c2cnc(NCCNc3ccc(C#N)cn3)nc2-c2ccc(Cl)cc2Cl)[nH]1
active: Potency [4] 14.8 µM
inactive: activation [1] 9% | Potency [2] | Potency [3] | Potency [5] | Potency [6] | Potency [9]

CCNC(=O)[C@H]1O[C@@H](n2cnc3c(N)nc(NCCc4ccc(CCC(=O)O)cc4)nc32)[C@H](O)[C@@H]1O
inactive: activation [1] -4.46% | Potency [2] | Potency [3] | viability [4] 115% | Potency [5] | Potency [8] | Potency [6] | Potency [7] | Potency [9]

CC1c2ccccc2CN1NC(=O)c1ccc(Cl)c(S(N)(=O)=O)c1 (centres undefined)
inactive: activation [1] 6.69% | Potency [2] | Potency [3] | viability [4] 109% | Potency [10] | Potency [8] | Potency [6] | Potency [7] | Potency [9]

O=C1NC(=O)C(c2cnc3ccccn23)=C1c1cn2c3c(cc(F)cc13)CN(C(=O)N1CCCCC1)CC2
active: Potency [1] 30.1 µM | Potency [4] 0.0417 µM | Potency [5] 2.95 µM | Potency [8] 0.0661 µM | Potency [6] 1.66 µM | Potency [7] 0.662 µM | Potency [9] 3.72 µM
inactive: Potency [2] | Potency [3]

COc1ccc(Cc2ccc(NC(N)=O)cc2)cc1-c1cccc(Cl)c1
inactive: activation [1] 2.49% | Potency [2] | Potency [3] | viability [4] 103% | Potency [5] | Potency [8] | Potency [6] | Potency [9]

O=c1ccn([C@@H]2O[C@H](CO)[C@@H](O)[C@H]2O)c(=O)[nH]1
inactive: activation [1] 10.3% | Potency [2] | Potency [3] | viability [4] 115% | Potency [5] | Potency [8] | Potency [6] | Potency [7] | Potency [9]

CC(C)S(=O)(=O)c1ccc2nccc(Nc3ccc4scnc4c3)c2c1
active: Potency [8] 10.5 µM
inactive: activation [1] -14.3% | Potency [2] | Potency [3] | viability [4] 95.8% | Potency [5] | Potency [7] | Potency [9]

CCCn1c(=O)c2[nH]c(-c3cnn(Cc4cccc(C(F)(F)F)c4)c3)nc2n(CC)c1=O
inactive: activation [1] 0.955% | Potency [2] | Potency [3] | viability [4] 114% | Potency [10] | Potency [8] | Potency [6] | Potency [7] | Potency [9]

NC(=O)c1cccc(-c2cc(Nc3ccc(OC(F)(F)F)cc3)ncn2)c1
active: Potency [4] 20.9 µM | Potency [10] 16.6 µM
inactive: activation [1] -25.2% and 10.7% | Potency [2] | Potency [3]

COc1ccc(CCN2CCN(CCCc3ccccc3)CC2)cc1OC
active: Potency [4] 18.6 µM
inactive: activation [1] 20.6% and -1.43% | Potency [2] | Potency [3] | Potency [5] | Potency [8] | Potency [6] | Potency [7] | Potency [9]

CC(C)c1nn(-c2c(Cl)cccc2Cl)c2nc(Cc3ccc(OCCO)cc3)[nH]c(=O)c12
active: Potency [1] 68.5 nM and 60.1 nM | Potency [4] 0.0417 µM | Potency [5] 0.0742 µM | Potency [6] 0.0417 µM | Potency [7] 0.0295 µM | Potency [9] 0.0468 µM
inactive: Potency [2] | Potency [3]

Cc1cccc(CC(=O)N2CCc3c2ccc(-c2cn(C)c4ncnc(N)c24)c3F)n1
inactive: activation [1] 0.893% | Potency [2] | Potency [3]
active: Potency [4] 5.9 µM | Potency [10] 5.9 µM | Potency [8] 4.17 µM

CN1C(=O)C(Cc2c[nH]c3ccccc23)NC1=S (centres undefined)
inactive: activation [1] 23.7% | Potency [2] | Potency [3] | viability [4] 99.6% | Potency [5] | Potency [8] | Potency [7] | Potency [9]
